Assay results published in the supplement of paper PMC11732987, “Enantioselective OTUD7B fragment discovery through chemoproteomics screening and high-throughput optimisation” (Communications Chemistry, 2025).

Each compound was assayed against COPS5 (UniProt Q92905) (assay: log2 ratio of Biotin-Ahx-Ub-VS probe labelling (fragment/DMSO); higher = less target engagement (more negative = stronger competition), active = hit call of the paper (q ≤ 0.05, log2 ratio ≤ -1)). Details: compound concentration: 200 uM; treatment time: 3 h.
Chain of COPS5 (Q92905 whole entry, looked up, the tested form may be a part): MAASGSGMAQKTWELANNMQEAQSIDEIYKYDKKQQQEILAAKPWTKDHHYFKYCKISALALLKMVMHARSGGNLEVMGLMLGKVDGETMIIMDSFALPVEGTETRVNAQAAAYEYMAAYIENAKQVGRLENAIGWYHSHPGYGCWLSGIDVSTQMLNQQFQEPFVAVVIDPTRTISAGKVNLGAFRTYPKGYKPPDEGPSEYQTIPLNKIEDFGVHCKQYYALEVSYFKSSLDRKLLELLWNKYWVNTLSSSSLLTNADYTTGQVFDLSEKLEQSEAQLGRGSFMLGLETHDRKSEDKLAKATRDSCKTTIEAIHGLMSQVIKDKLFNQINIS
Method: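 Competitive ABPP in HEK293T cell lysate. Lysates were treated with each chloroacetamide fragment at 200 µM for 3 h, then with Biotin-Ahx-Ub-VS (0.5 µM, 1 h), NeutrAvidin-enriched and analysed by diaPASEF LC-MS/MS. Protein LFQ was median-normalised; average log2 ratio is fragment/DMSO from an unpaired t-test (n=3 treated, n=44 DMSO). Hits: q ≤ 0.05, log2 ratio ≤ -1, unique peptides ≥ 2.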

log2 ratio of Biotin-Ahx-Ub-VS probe labelling, inactive:
O=C(CCl)NCc1cccc(F)c1 0.17
Cc1cccc(N(CCC#N)C(=O)CCl)c1C -0.0126
Cc1ccccc1C1(CNC(=O)CCl)CCOCC1 0.211
Cl.Cn1ncc2c1CC(NC(=O)CCl)CC2 (stereo not given) -0.0206
O=C(CCl)NCC(=O)N1CCCC1 -0.0202
O=C(CCl)N(C1CCCC1)C1CCS(=O)(=O)C1 (stereo not given) -0.0682
Cc1noc(C)c1CNC(=O)CCl 0.13
CC(NC(=O)CCl)c1cnn(C2CC2)c1 (stereo not given) -0.244
O=C(CCl)NCc1noc(C2CC2)n1 0.133
Cc1cccc(N2CCC(NC(=O)CCl)C2=O)c1 (stereo not given) -0.0421
Cc1n[nH]c2c1CN(C(=O)CCl)CC2 0.184
O=C(CN1CCN(C(=O)CCl)CC1)Nc1cccc(F)c1 0.273
Cc1cccn2cc(CCNC(=O)CCl)nc12.Cl -0.284
CCc1c[nH]c(CNC(=O)CCl)n1.Cl -0.182
Cc1n[nH]c(=O)c2c(NC(=O)CCl)oc(C)c12 0.0565
Cc1cccc(C(CNC(=O)CCl)N2CCOCC2)c1.Cl (stereo not given) 0.0369
CCN1C(=O)C2CN(C(=O)CCl)CCN2C1=O (stereo not given) -0.0909
CN1c2ccccc2C(NC(=O)CCl)CS1(=O)=O (stereo not given) 0.318
O=C(CCl)NC1CCC(C(F)(F)F)CC1 (stereo not given) -0.114
CN(Cc1nc2ccccc2[nH]1)C(=O)CCl.Cl -0.0146
O=C(CCl)N1CCC(c2ccn[nH]2)C1 (stereo not given) 0.121
Cc1cc(C(=O)NC2CCN(C(=O)CCl)CC2)no1 0.0469
Cc1noc(N2CCN(C(=O)CCl)CC2)n1.Cl -0.17
O=C(CCl)Nc1ccc(Cl)c(F)c1 0.155
COc1ccc(C2CCCN2C(=O)CCl)c(OC)c1 (stereo not given) -0.524
Cc1nc(CNC(=O)CCl)c2ccccn12.Cl -0.109
C/C(=C\CNC(=O)CCl)c1cnn(C)c1.Cl -0.0819
CCCn1nccc1NC(=O)CCl -0.308
Cc1c(C#N)c(NC(=O)CCl)n(Cc2ccco2)c1C -0.146
CC(=O)C1CCCCN1C(=O)CCl (stereo not given) -0.141
O=C(CCl)N1CCC(=C(F)CO)C1 -0.253
CC1(NC(=O)CCl)CCS(=O)(=O)C1 (stereo not given) 0.0148
O=C(CCl)N1CCCCCC1c1ncon1 (stereo not given) 0.187
O=C(CCl)N1CCN(C(=O)N2CCCCC2)CC1 -0.16
Cl.Cn1nc2c(c1CNC(=O)CCl)CCCC2 -0.111
CS(=O)(=O)N1CCCN(C(=O)CCl)CC1 0.193
O=C(CCl)N1CC=C(c2c[nH]c3ccccc23)CC1 -0.0638
O=C(CCl)N1CCN2C(=O)CCC2C1 (stereo not given) 0.141
O=C(CCl)N1CCOC2(CCC2)CC1 -0.0213
O=C(CCl)Nc1cc(Cl)ccc1C(=O)O 0.0271
